Screening data (PubChem BioAssay)
Hits are enriched below; roughly 2.2% of the tested compounds scored in any of these assays.
Ba/F3 V617F tox: loss of viability in JAK2V617F-driven Ba/F3 cells; Ba/F3 EpoR-JAK2V617F viability, ATP luminescence; inhibition, % at 5.6 µM; 1.1% of 220,000 active; AID 1446;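 active = inhibition above the campaign mean plus 3 SD over all tested compounds, cut at about 24% in these data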;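 also: cytokine-independent growth of Ba/F3 cells driven by EpoR plus mutant JAK2; 0% = DMSO-treated cells and 100% = JAK inhibitor I control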
IEC-6 tox-1: kills IEC-6 intestinal cells in KLF5 counter-screen | IEC-6 cytotoxicity, luminescence viability | inhibition, % at 5 µM | 0.78% of 290,000 active | AID 1825;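 also: 0% = plate median of test compound wells and 100% = cytotoxic reference compound wells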
BaF3 tox: counter-screen for JAK2V617F inhibitors: parental Ba/F3 viability inhibitors. CellTiter-Glo ATP luminescence. inhibition, % at 5.6 µM. 1.1% of 220,000 active. AID 1486;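 active = inhibition above a per-campaign cutoff, the mean inhibition of all tested compounds plus 3 SD, cut at about 27% in these data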;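 also: 0% = DMSO wells and 100% = JAK Inhibitor I control wells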
APP transl inh: APP translation inhibition; AID 1285; inhibition, % at 2 µM; SH-SY5Y APP 5'UTR-luciferase reporter, luminescence; 0.82% of 190,000 active;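 active = inhibition above a set limit, derived from the sample mean plus 3 SD, cut at about 45% in these data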
aSyn UTR inh: MLPCN primary screen, SNCA 5' untranslated region | inhibition, % (tested at 7.5 µM) | 0.82% of 300,000 active | alpha-synuclein 5'UTR reporter, inhibitor activity | AID 1813; in the data active = inhibition above about 60%;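 also: H4 neuroglioblastoma cells stably carrying SNCA 5'UTR luciferase fusion; 0% = DMSO wells and 100% = positive control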
KLF5 inh: inhibitors of KLF5 expression; DLD-1 KLF5 promoter-luciferase reporter, luminescence; 0.23% of 290,000 active; inhibition, % at 5 µM;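 active = inhibition above a per-plate limit of that plate's mean compound inhibition plus 3 SD, cut at about 60% in these data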;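 also: 0% = DMSO wells and 100% = LY294002 at 200 µM; higher means less KLF5 promoter-driven luciferase light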
KLF5 inh confirm: KLF5 inhibition, confirmation assay | shares compounds with KLF5 inh | inhibition, % at 4 µM | 79% of 610 active | DLD-1 KLF5 promoter firefly luciferase reporter, luminescence;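 active = inhibition above a set limit taken from the earlier primary screen, cut at about 63% in these data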;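 also: 0% = DMSO wells and 100% = LY294002 at 200 µM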
IEC-6 tox-2: counter-screen for KLF5 inhibitors: cytotoxicity in rat IEC-6 cells. shares compounds with KLF5 inh. IEC-6 rat intestinal cells, viability luminescence. inhibition, % at 4 µM. 56% of 610 active. AID 1905; in the data active = inhibition above about 23%;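 also: cells exposed to compounds for 48 hours before viability read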
IEC-6 tox confirm: confirmation of cytotoxic compounds in rat IEC-6 intestinal epithelial cells; shares compounds with IEC-6 tox-1; IEC-6 rat intestinal epithelial viability, luminescence; inhibition, % at 5 µM; 63% of 1,900 active;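 also: 0% = vehicle and 100% = reference cytotoxic drug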
Numbers without * were called inactive; · = not tested or not shown. Rule as the data show it, unless noted: active = inhibition above about 22%; inactive = the rest.

SMILES	Ba/F3 V617F tox	IEC-6 tox-1	BaF3 tox	APP transl inh	aSyn UTR inh	KLF5 inh	KLF5 inh confirm	IEC-6 tox-2	IEC-6 tox confirm
Cc1cccc(C(=O)N[C@H](C(=O)Nc2cc(S(=O)(=O)N3CCCCC3)ccc2C)C(C)C)c1	-2.6	-4.3	1.5	-0.8	2.4	10.7	·	·	·
Cc1csc(NC(=O)c2cc3c(s2)CCCCC3)n1	-3.3	0.1	2.5	-128.6	91.9*	72.3*	51.9	-1.0	·
Cc1ccc(-n2c(C)cc(C(=O)NS(=O)(=O)c3ccc(C)cc3)c2C)cc1	-1.1	3.8	3.8	-21.9	-22.5	-27.9	·	·	·
O=C(O)c1ccc(N=Nc2c(O)ccc3ncccc23)cc1	·	7.5	·	·	-13.1	86.8*	15.3	13.8	·
O=C(Nc1ccc(Cl)cn1)c1cccc2c(Br)cccc12	·	82.4*	·	·	-40.8	62.4*	-9.7	13.6	14.2
COc1cccc(/C=N/Nc2ccc(C(=O)O)cc2)c1O	1.4	-5.2	3.5	80.1*	112.7*	100.0*	111.5*	-6.7	·
COc1ccccc1NC(=O)NCC(c1ccco1)N1CCCCC1 (configuration not stated)	2.8	4.8	0.6	-3.7	-2.1	3.8	·	·	·
COc1ccc(-n2nnnc2SCC(=O)N2CCN(C(=O)c3ccco3)CC2)cc1OC	-1.3	-5.9	4.9	6.4	16.0	-3.8	·	·	·
CCc1ccc(C(=O)Nc2nc3ccccc3[nH]2)cc1	·	13.9	·	·	87.9*	84.3*	71.9*	6.5	·
COc1cc(C(=O)Oc2ccccc2/C=N/NC(=O)c2ccc(Cl)cc2)cc(OC)c1OC	-1.8	9.9	8.7	39.9	56.9	-18.5	·	·	·
CN(CCCCCNC(=O)/C=N/O)Cc1ccccc1	-0.2	-2.5	4.1	-4.1	·	-25.9	·	·	·
COc1ccccc1C(=O)COC(=O)/C(=C/c1ccccc1)NC(C)=O	·	·	·	·	-14.8	·	·	·	·
CCOc1ccc(OCCn2c(=S)[nH]c3c(N)ncnc32)cc1	-2.4	-8.1	5.6	0.1	15.7	-27.4	·	·	·
CN(C)CCNC(=O)c1onc(CSc2nc3ccccc3[nH]2)c1C(=O)NCCN(C)C	·	-9.0	·	·	-4.2	-6.2	·	·	·
COc1cc(CNCCN2CCOCC2)ccc1OCc1ccc(Cl)cc1	-1.2	1.9	4.4	-4.5	-36.0	-37.7	·	·	·
CCn1c(SCC(=O)N2CCC(C)CC2)nnc1-c1ccc(S(=O)(=O)N2CCN(C)CC2)cc1	-4.4	4.8	0.9	-2.0	-11.7	-20.4	·	·	·
O=c1[nH]c2ccccc2nc1NCc1ccccc1	·	9.2	·	·	-8.0	-25.4	·	·	·
Cc1cc(NC2CCCCC2)nc2ccccc12	6.2	18.7	6.4	-4.3	-42.6	-33.5	·	·	·
CCCCCC(=O)N[C@@H](c1ccccc1)[C@@H](O)C(=O)O[C@H]1C[C@@]2(O)[C@@H](OC(=O)c3ccccc3)C3[C@](C)(C(=O)[C@H](OC(C)=O)C(=C1C)C2(C)C)[C@@H](O)C[C@H]1OC[C@@]31OC(C)=O (some centres not stated)	·	95.8*	·	·	87.2*	66.1*	83.6*	87.9*	85.8*
COC(=O)c1sc(N)c(C(=O)OC)c1COC(=O)c1c(C)noc1C	71.0*	66.5*	72.9*	43.0	40.2	68.1*	42.0	35.0*	41.7*
CC1(C)C2CC[C@]1(C)C(=O)N(CCCCN1CCN(c3ccccn3)CC1)C2=O	·	4.2	·	·	6.2	11.7	·	·	·
O=C(CSc1nnc2ccc(-c3ccncc3)nn12)c1cccs1	2.8	0.4	5.5	-14.3	14.9	62.6*	-14.8	-5.6	·
CN(C)c1ccc(Nc2nc(N)c3ccccc3n2)cc1	·	21.7	·	·	109.1*	90.8*	67.1*	10.1	·
COc1cccc(NC(=O)NC2(C(F)(F)F)Oc3ccccc3O2)c1	10.8	5.4	12.1	2.8	-76.7	-23.1	·	·	·
CN1/C(=C/C=C(/C#N)C(N)=O)C(C)(C)c2ccccc21	78.5*	47.3*	62.4*	68.5*	-146.0	68.8*	60.3	36.1*	44.4*
SMILES	Ba/F3 V617F tox	IEC-6 tox-1	BaF3 tox	APP transl inh	aSyn UTR inh	KLF5 inh	KLF5 inh confirm	IEC-6 tox-2	IEC-6 tox confirm
Cc1ccc2cc(C#N)c(N3CCCN(C(=S)NCCCN(C)C)CC3)nc2c1	·	8.5	·	·	-7.9	-9.1	·	·	·
O=C(c1ccccc1)c1cc([N+](=O)[O-])ccc1N1CCOCC1	71.3*	80.5*	74.2*	92.0*	101.3*	73.6*	72.4*	57.7*	·
CCN(Cc1ccccc1)S(=O)(=O)c1ccc(S(=O)(=O)N(Cc2ccccn2)Cc2ccco2)cc1	-3.6	0.2	0.9	7.7	15.4	-12.7	·	·	·
O=C(CC1C(=O)NCCN1Cc1c(F)cccc1Cl)NCCc1ccccn1 (configuration not stated)	2.8	1.0	7.8	8.1	3.0	-21.4	·	·	·
O=C(N/N=C/c1cc(Cl)ccc1O)c1cccnc1	·	60.2*	·	·	-10.1	78.9*	89.1*	16.3	29.1*
CCOc1ccccc1C1CC(=O)NC2=C1C(=O)CCC2 (configuration not stated)	-0.6	7.8	5.5	-3.5	-46.1	23.0	·	·	·
Cc1ccc(S(=O)(=O)N2c3ccccc3CC2C)cc1 (configuration not stated)	6.5	6.0	9.7	10.2	8.5	-32.9	·	·	·
CCn1c2ccccc2c2cc(NC(=O)c3cc(OC)c(OC)c(OC)c3)ccc21	87.2*	91.7*	85.8*	7.5	-23.4	82.8*	88.5*	86.0*	88.8*
CN(C(=O)c1ccc([N+](=O)[O-])cc1)c1ccccc1C(=O)NCc1ccccc1	·	-0.6	·	·	-4.5	-7.6	·	·	·
O=C(CN1C(=O)c2ccccc2S1(=O)=O)NCc1ccccc1Cl	-2.7	1.0	0.3	-8.1	-4.1	-42.6	·	·	·
O=[N+]([O-])c1ccc(O)c(/C=N/Nc2ccc(Cl)nn2)c1	-0.3	-8.8	8.9	6.6	100.1*	67.0*	76.2*	37.9*	·
Cc1ccc(-c2nc(-c3ccccn3)no2)cc1Cl	3.9	10.7	3.0	-158.7	103.8*	69.8*	89.0*	10.6	·
CCOC(=O)C(C)Oc1cccc2c(=O)n(CC(=O)NCc3ccco3)ccc12 (configuration not stated)	77.1*	77.1*	68.4*	93.6*	73.0*	76.9*	80.5*	55.5*	51.9*
NC(=O)COC(=O)c1cccc2c1-c1ccccc1C2=O	-1.5	-15.9	4.4	-1.4	16.5	-48.6	·	·	·
N#CC1=C(N)Oc2n[nH]c(-c3cccs3)c2C1c1cccnc1 (configuration not stated)	4.0	8.4	11.8	3.1	-15.6	-21.4	·	·	·
CC(C)(C)c1ccc(C(=O)Nc2ccc(Cl)cc2)cc1	-2.8	5.7	-1.5	-125.6	-109.9	-93.2	·	·	·
COc1cc(C(=O)Nc2sc3c(c2C(=O)O)CCC(C)C3)cc(OC)c1OC (configuration not stated)	·	-5.7	·	·	55.9	73.8*	20.4	5.2	·
